Screening data as filed in PubChem BioAssay.
GLP1R inv ag: inverse agonists of human GLP-1 receptor; P43220; HEK293 GLP-1R CRE-luciferase, luminescence, 24 h; GLP-1R form is constitutively active; Potency, µM (doses to about 38.3 µM), without a hit: top-dose activity change, negative = inhibition, most hits filed as inhibitors; actives 1.6% (n = 410,000); AID 624417; note: % is set by controls: 0 for no effect and ±100 for the full control effect; nearly all actives have a fitted effect of over 55% in size
Target sequence (P43220 whole entry, looked up): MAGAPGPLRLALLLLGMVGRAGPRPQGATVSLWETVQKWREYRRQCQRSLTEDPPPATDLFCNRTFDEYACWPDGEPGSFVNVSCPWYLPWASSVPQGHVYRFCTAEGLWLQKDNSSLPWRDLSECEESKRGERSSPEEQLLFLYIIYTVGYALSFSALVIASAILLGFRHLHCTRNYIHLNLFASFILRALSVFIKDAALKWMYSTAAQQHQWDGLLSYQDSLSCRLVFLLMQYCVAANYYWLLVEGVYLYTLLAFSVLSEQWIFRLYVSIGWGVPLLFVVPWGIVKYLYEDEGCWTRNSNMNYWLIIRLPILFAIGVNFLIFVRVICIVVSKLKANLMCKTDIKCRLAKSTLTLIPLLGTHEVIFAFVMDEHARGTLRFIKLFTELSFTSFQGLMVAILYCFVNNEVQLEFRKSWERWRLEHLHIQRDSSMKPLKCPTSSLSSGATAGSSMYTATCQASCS
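Cells are plated, allowed 12 hours at 37 deg C, then treated with compounds for 24 hr before luciferase detection reagent is added and luminescence is read after 12 min at room temperature. The HEK293 line carries constitutively active GLP-1R with a cAMP-responsive reporter.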
GLP-1R agonist: activates the human GLP-1 receptor | P43220 | HEK293 GLP-1R CRE-luciferase, luminescence, 4-6 h; cells express a hypersensitive GLP-1R form | Potency, µM (titrated, usually from 45.6 µM), without a hit: at the top dose activation, hits mostly activators | actives 0.007% (n = 380,000) | AID 624172; note: % of control where 0% means no effect
TGFb SMAD3 inh: TGF-b pathway inhibition | HepG2 CAGA-GFP TGF-b/SMAD3 reporter, GFP fluorescence, 18 h; TGF-beta stimulated, 500 pg/mL final | Potency, µM (series often up to 46.1 µM), for the others: at the highest dose activity, negative = inhibition, actives largely listed as inhibitors | AID 588855 | actives 1.2% (n = 410,000); note: % is set by controls: 0 for no effect and ±100 for the full control effect; nearly all actives have a fitted effect of over 65% in size
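TGF-beta reporter screen: HEPG2 CAGA-GFP, 1% FBS, 500 pg/mL TGF-beta final, 18 h; per-cell GFP summed per well; curves fitted and categorized by class.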
ATXN viability: reduces viability in counter-screen for ATXN expression inhibitors | AID 651635 | Potency, µM (titrated, usually from 56.7 µM), actives largely listed as cytotoxic | S2 cells (HEK-293 line with an ATXN2-luciferase reporter) viability, CellTiter-Fluor protease fluorescence, 24 h | actives 0.49% (n = 400,000); note: nearly all actives have a fitted effect of over 40% in size
HepG2 viability: HepG2 cytotoxicity, counter-screen for TGF-b inhibitors | HepG2 CAGA-GFP viability, ATP luminescence, 18 h | Potency, µM (series often up to 46.1 µM), for the others: at the highest dose activity change, negative = cytotoxicity, actives largely listed as cytotoxic | actives 0.76% (n = 410,000) | AID 588856
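HepG2 CAGA-GFP cells (1000/well, DMEM with 1% FBS) received compound, then TGF-beta at 500 pg/mL final, and were incubated 18 hours at 37 degrees C. Viability was read by CellTiter-Glo luminescence. Media-only wells were set as complete cell-killing and DMSO as no toxicity.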
ATXN2 expr inh: ATXN2 expression inhibition; Potency, µM (series often up to 57 µM), for inactives: at the highest dose activity change, negative = inhibition, actives largely listed as inhibitors; HEK-293 ATXN2-luciferase reporter, luminescence, 24 h; actives 0.72% (n = 360,000); note: % is set by controls: 0 for no effect and ±100 for the full control effect; nearly all actives have a fitted effect of over 55% in size
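qHTS (up to 57 uM final) was run with 24 h compound exposure of reporter cells at 37 °C. Each well was multiplexed: SteadyGlo luminescence measured ATXN2-luciferase expression after a fluorogenic Gly-Phe-AFC viability readout (25 uM final).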
Numbers without * were called inactive; i = inactive; ? = inconclusive; nt = no result shown. This is a sample that favours compounds with a hit; in the whole collection about 3.7% have one here. Calls come from the whole dose curve; as a rule, active = well fitted curve in the direction sought with a large enough effect; inconclusive = small, poorly fitted or top-dose-only effect, or another doubt; inactive = no such curve, though single readings can be large; an effect the other way counts as inactive or inconclusive. Potency is the fitted concentration of half-maximal effect.

SMILES	GLP1R inv ag	GLP-1R agonist	TGFb SMAD3 inh	ATXN viability	HepG2 viability	ATXN2 expr inh
COc1ccc(OC(=O)c2nc(SCc3ccccc3C)ncc2Cl)cc1	8%	nt	-14%	i	-1%	-5%
C=C1[C@@H](O)[C@H](Cc2ccccc2)N(Cc2ccccc2Br)S1(=O)=O	?	-3%	?	18µM*	10µM*	20µM*
CCOC(=O)C1(CCCc2ccccc2)CCN(Cc2ccn[nH]2)CC1	4.5µM*	13%	-1%	i	-15%	-20%
CCN(Cc1ccc(OC)c(F)c1)C(=O)C1CCCO1 (stereo not given)	-11%	6%	0%	i	-2%	5%
Cc1c(C(=O)NCc2ccc(F)cc2)oc2ccc(S(=O)(=O)N3CCCCC3)cc12	10µM*	nt	?	i	-32%	-35%
CCCc1cc(=O)[nH]c(SCC(=O)NCCCC(=O)OCC)n1	0%	0%	1%	i	0.45µM*	-5%
COC(=O)c1cc(NC(=O)c2oc(=O)c3ccccc3c2-c2ccccc2)cc(C(=O)OC)c1	13%	1%	2%	i	6%	-2%
Nc1ncnc2c1c(-c1ccc(Oc3ccccc3)cc1)cn2C1CCCC1	?	24%	22µM*	?	-70%	-34%
CC(=O)c1ccc(-c2c(C3C4C=CCCC4(C)C(=O)N3Cc3ccccc3)ccc3ccccc23)cc1 (stereo not given)	nt	nt	?	nt	-20%	nt
CCC(C)C(NC(=O)OC(C)(C)C)C(=O)NC1COC2CC(n3ccc(=O)[nH]c3=O)OC12 (stereo not given)	nt	nt	10%	nt	2%	nt
Cc1c(CC(=O)NCCCC(=O)O)c(=O)oc2cc3c(cc12)CCC(C)(C)O3	5%	-1%	0%	i	-3%	3.2µM*
Cc1ccccc1OCc1nc(-c2ccc(NC(=O)c3ccc4c(c3)OCO4)cc2)no1	?	-8%	?	?	20µM*	?
Clc1ccc2nc(NCc3ccccc3)c3nncn3c2c1	13%	nt	nt	nt	6%	nt
CC(C)(C)c1ccc(C2NC(=O)c3n[nH]c(-c4cccs4)c32)cc1 (stereo not given)	19%	nt	?	nt	11µM*	nt
O=C(COc1ccc(Cl)cc1Cl)Nc1ccccn1	?	-24%	8%	i	-38%	2.8µM*
COc1cc2c(cc1OC)CN(CCc1ccc(NC(=O)c3cc(OC)c(OC)cc3NC(=O)c3cnc4ccccc4c3)cc1)CC2	nt	nt	nt	nt	nt	-26%
Cn1c(N)c(C(=O)COC(=O)c2ccccc2C(=O)c2ccc(Cl)cc2)c(=O)n(C)c1=O	11µM*	14%	?	?	-14%	5%
COc1ccccc1NS(=O)(=O)c1cc(C(=O)NCC(c2ccco2)N(C)C)ccc1C (stereo not given)	?	8%	5%	i	2%	-5%
O=C1CCSC2(C(=O)N(Cc3ccc(F)cc3)c3ccccc32)N1c1ccccc1 (stereo not given)	?	nt	?	nt	-48%	nt
COc1ccc(-c2ccc(OC)c(C3C4C=CCCC4(C)C(=O)N3Cc3ccccc3)c2)cc1OC (stereo not given)	nt	nt	?	nt	2%	nt
CN(C)CCNC(=O)C12CC3(C)CC(C)(CC(C)(C3)C1)C2	8.9µM*	3%	0%	i	-3%	-15%
CCN(CC)CC#CCC(O)(c1ccccc1)c1ccccc1	?	4%	1%	i	-44%	-30%
CC(C)(C=O)C1=CC(=O)c2ccccc2C1=O	0%	-24%	?	nt	-101%	16µM*
CC(C)C[C@H]1CN([C@@H](Cc2ccccc2)CN2CCC[C@@H]2CN2C(=O)C(=O)NC[C@@H]2Cc2ccccc2)C(=O)C(=O)N1CCc1ccccc1	?	-5%	?	25µM*	-91%	?
O=C(NCCSc1c(-c2ccc(Br)cc2)[nH]c2ccccc12)c1ccc(S(=O)(=O)N2CCOCC2)cc1	-26%	nt	-18%	?	-22%	-12%
SMILES	GLP1R inv ag	GLP-1R agonist	TGFb SMAD3 inh	ATXN viability	HepG2 viability	ATXN2 expr inh
O=C(CSCc1ccc(Cl)cc1)NCc1ccc2c(c1)OCO2	8.9µM*	-7%	4%	i	-31%	3%
Cc1ccc(C)c(-n2cc(CNC(C)Cn3cncn3)c(-c3ccccc3)n2)c1 (stereo not given)	?	21%	3%	?	18%	-5%
O=C(NCc1cccc(Br)c1)c1cccn1-c1nnc(N2CCCCC2)s1	?	nt	?	?	-25%	?
CC(C)NCCCCOc1cccc(Br)c1	7.9µM*	-1%	4%	nt	5%	?
CCOC(=O)C1=C(CNCc2ccccc2)NC(=O)NC1c1ccc(C)cc1 (stereo not given)	?	1%	-27%	?	-2%	2%
O=C(CSc1nncn2c1cc1sccc12)Nc1ccc(Br)cc1F	6%	nt	?	nt	-29%	nt
CN1C(=O)CC2(C=CC(=O)C=C2OC(=O)c2ccccc2)c2ccccc21 (stereo not given)	nt	nt	-19%	nt	-3%	nt
Cc1cc(Cl)cc(Cl)c1OCCOc1cccc2cccnc12	8.9µM*	1%	11µM*	i	-49%	-7%
COc1ccc(N2CCN(Cc3nc4c(c(=O)n(C)c(=O)n4C)n3C(C)C)CC2)cc1	-14%	nt	-15%	i	-7%	-8%
Cc1cc(N=Nc2ccccc2C(=O)O)c(C)c(C)c1O	22%	3%	0%	13µM*	-5%	-4%
CCCOC(=O)c1cccc(NC(=O)c2c(-c3ccccc3Cl)noc2C)c1	8.9µM*	nt	-32%	nt	-22%	nt
C#CC(=O)N(c1cccc(OC)c1)C(C(=O)NC1CCCC1)c1cccs1 (stereo not given)	3.2µM*	-4%	22µM*	1.6µM*	8.9µM*	1.6µM*
Cc1ccc2occ(CC(=O)Nc3ccc(S(=O)(=O)N4CCCC(C)C4)cc3)c2c1 (stereo not given)	11µM*	nt	?	?	-35%	?
CCOc1ccc(Cl)cc1CNCCCSc1nnnn1C	?	nt	11%	i	4%	-11%
Cc1c(C#N)c(NC(=O)CCl)n(Cc2ccccc2)c1C	?	-2%	?	8.4µM*	-50%	11µM*
CCC(C)NC(=O)c1ccccc1NC(=O)c1ccc(CSc2ccccc2)cc1 (stereo not given)	-28%	3%	?	i	16µM*	-11%
COc1ccc(OC)c(NC(=O)c2c(NCc3ccc(OC)c(OC)c3)sc3c2CCC3)c1	18%	nt	-4%	nt	-9%	?
O=C(COc1cccc(Oc2ccccc2)c1)Nc1ccc(SC(F)F)cc1	0%	-1%	?	i	-32%	-10%
